{"source": "ChEMBL document CHEMBL3988442", "about": "“University of Dundee, Small-Polar-MMV Screening Library” (2021)", "note": "The whole screen tested about 48,000 compounds, of which about 13,000 (27%) showed an effect of 50% or more. This is one part of the list.", "data": [{"system": "Wolbachia pipientis", "assay": "Anti-Wolbachia Cell-Based Screen", "format": "functional", "set-up": "scale not given: in the data most compounds retested in dose-response had high values", "settings": "5 µM", "units": {"Percent Effect": "%"}, "values": [{"smiles": "Cc1ccccc1CSc1nc(N)cc(N2CCOCC(CO)C2)n1", "note": "(centres undefined)", "Percent Effect": 4.884}, {"smiles": "CN1CCOC(CN(C(=O)CCc2cnn(C)c2)c2nccs2)C1", "note": "(centres undefined)", "Percent Effect": 107}, {"smiles": "CC(C)C(Sc1nnnn1C1CC1)C(=O)NCc1ccccc1", "note": "(centres undefined)", "Percent Effect": 90.27}, {"smiles": "Cc1nc(CN2CCCC(CCc3ccccc3F)C2)c[nH]1", "note": "(centres undefined)", "Percent Effect": 15.72}, {"smiles": "CCOC(=O)NCCNC(=O)c1cc(Br)cn1C(C)C", "Percent Effect": -7.035}, {"smiles": "O=S(=O)(c1ccccc1)N1CCCC1c1cc[nH]n1", "note": "(centres undefined)", "Percent Effect": 100.7}, {"smiles": "COc1cccc2c1OCC(NCCCOc1cccnc1)C2", "note": "(centres undefined)", "Percent Effect": 86.98}, {"smiles": "COc1ccccc1CN1CCC(Cc2cnc(CN(C)C)cn2)CC1", "Percent Effect": 110}, {"smiles": "O=C([C@H]1CCCO1)N1CCc2ncnc(NC3CC3)c2CC1", "Percent Effect": 1.456}, {"smiles": "Cc1noc(C)c1CN1CCC(NC(=O)OC(C)(C)C)CC1", "Percent Effect": -1.462}, {"smiles": "COCCN(CC1CCCO1)C(=O)CCNC(=O)c1ccccc1F", "note": "(centres undefined)", "Percent Effect": 6.163}, {"smiles": "Cc1cc(-c2nn(C)c(Cl)c2CN2CC[C@H](CO)[C@@H](O)C2)no1", "Percent Effect": 35.82}, {"smiles": "CCNC(=O)C1CCN(c2cc(CC)nc3ccnn23)C1", "note": "(centres undefined)", "Percent Effect": -6.245}, {"smiles": "Cc1ccc(C(C(=O)O)N(C)CCN2CCOCC2)c(F)c1", "note": "(centres undefined)", "Percent Effect": -0.2175}, {"smiles": "COc1ccc(CNCc2c(C)nn(C)c2N2CCOCC2)cc1", "Percent Effect": 6.012}, {"smiles": "CN(C)c1cc(C2CCCN(C(=O)c3noc4c3CCCC4)C2)ccn1", "note": "(centres undefined)", "Percent Effect": 145.2}, {"smiles": "Cc1ccc(CN2CCOCC2)cc1NCc1ccsc1", "Percent Effect": -9.351}, {"smiles": "CCN(CC1CCOC1)C(=O)c1nc(-c2ccco2)sc1C", "note": "(centres undefined)", "Percent Effect": 14.29}, {"smiles": "CC(C)Nc1nc(N2CCCC2)nc2c1CN(c1ncc(F)cn1)CC2", "Percent Effect": 118.9}, {"smiles": "O=C(NCCCN1CCOCC1)c1cc(-c2ccco2)[nH]n1", "Percent Effect": 0.6677}, {"smiles": "CCCc1cnc(C)nc1N1CCC2(CC1)CNC(=O)O2", "Percent Effect": 7.463}, {"smiles": "CC(=O)N1CC[C@H]2[C@H](C[C@@H](Cn3cncn3)N2c2nccs2)C1.O=C(O)C(F)(F)F", "Percent Effect": 4.075}, {"smiles": "COc1ccc(-n2ncc3c2NC(=O)CSC3C(C)C)cc1", "note": "(centres undefined)", "Percent Effect": 81.05}, {"smiles": "C/C=C(\\C)CN1C[C@H](NC(=O)CN2CCCC2=O)[C@@H](c2ccc(C)o2)C1", "Percent Effect": 97.75}, {"smiles": "Cc1nc2ccc(S(=O)(=O)Nc3c(C)nn(CC(=O)O)c3C)cc2s1", "Percent Effect": 96.05}, {"smiles": "COc1ccc(COCC(O)CNC(=O)c2cnc(C)cn2)cc1", "note": "(centres undefined)", "Percent Effect": 4.456}, {"smiles": "CC(C)c1nnc2n1CCN(C(=O)c1cccc(C(F)(F)F)c1)C2", "Percent Effect": -7.984}, {"smiles": "CC(C)Cn1nnnc1SC(C(=O)NCc1cccnc1)C(C)C", "note": "(centres undefined)", "Percent Effect": 111.1}, {"smiles": "CC(C)(C)c1ncc(CNc2ccn(CCc3ccncc3)n2)s1", "Percent Effect": 6.667}, {"smiles": "CC(=O)N1CCC(NC(=O)CN2CCCc3c(F)ccc(C)c32)CC1", "Percent Effect": 96.3}, {"smiles": "Cn1cccc1-c1cc(C(=O)N2CCCC2c2cccnc2)[nH]n1", "note": "(centres undefined)", "Percent Effect": -7.739}, {"smiles": "Cc1ccc(C(CNCc2ncc[nH]2)N2CCOCC2)s1", "note": "(centres undefined)", "Percent Effect": -41.63}, {"smiles": "Cc1cnn(CC2CCCCN2C(=O)c2ccc(CN(C)C)cc2)c1", "note": "(centres undefined)", "Percent Effect": 17.54}, {"smiles": "O=C1C[C@@H]2CCN(Cc3ccccc3)C[C@@H]2CCN1c1ccccc1", "Percent Effect": 1.893}, {"smiles": "CCC(CNC(=O)C1CC1)(OC)c1ccccc1", "note": "(centres undefined)", "Percent Effect": -6.712}, {"smiles": "Cc1ccn(-c2ccccc2NCc2scnc2C)n1", "Percent Effect": -9.292}, {"smiles": "CC(C)N1CCOCC2(CN(Cc3ccco3)CCO2)C1", "note": "(centres undefined)", "Percent Effect": -3.394}, {"smiles": "Cc1cc(CNc2ccc(C(=O)N3CCc4ccccc43)cn2)on1", "Percent Effect": 23.63}, {"smiles": "CC(C)NC(=O)N1CCN(CC2CC2)c2ncccc2C1.O=C(O)C(F)(F)F", "Percent Effect": -7.83}, {"smiles": "CCN1CCC2(CN(C(=O)N(C)C)CC23CCNCC3)C1=O.O=C(O)C(F)(F)F", "note": "(centres undefined)", "Percent Effect": -16.29}, {"smiles": "CCn1cc(CN2C[C@H]3CC[C@@H]2CN(C(=O)C2CCC2)C3)cn1", "Percent Effect": 1.465}, {"smiles": "Cc1nccn1CCCn1cncc1-c1ccc2c(c1)CCCN2C.Cl", "Percent Effect": 98.66}, {"smiles": "CC(C)c1nccn1C1CCCN(C(=O)c2ccc3[nH]nnc3c2)C1", "note": "(centres undefined)", "Percent Effect": -9.073}, {"smiles": "CCSc1ccc(C(C)NC(=O)CCS(C)(=O)=O)cc1", "note": "(centres undefined)", "Percent Effect": -10.2}, {"smiles": "O=S(=O)(c1cccc(F)c1)N1CCCCC1c1ccn[nH]1", "note": "(centres undefined)", "Percent Effect": 127.9}, {"smiles": "Cc1cc(F)ccc1C(=O)N1CCN(C)C2(CCC(=O)N(C)CC2)C1", "note": "(centres undefined)", "Percent Effect": 91.8}, {"smiles": "O=C(NCC(=O)N1CCCc2ccccc21)c1c(O)cc(F)cc1F", "Percent Effect": 103.6}, {"smiles": "COc1ccc2c(C)c(C(=O)NC3CCCOC3)oc2c1", "note": "(centres undefined)", "Percent Effect": -7.174}, {"smiles": "Clc1ccccc1C1(c2ccnc(CC3CC3)n2)CCNCC1", "Percent Effect": 5.526}, {"smiles": "Cc1ccc(N2CC3(CCN(c4nccs4)C3)C2)nn1", "Percent Effect": -7.178}, {"smiles": "N#CC1(C(=O)N2CCC(Nc3cccnn3)CC2)CCCCC1", "Percent Effect": -1.01}, {"smiles": "Cc1cccn2c(CNC(C)CO)cnc12", "note": "(centres undefined)", "Percent Effect": 5.706}, {"smiles": "CS(=O)(=O)N1CCCC(C(=O)Nc2cnn(COCC(F)(F)F)c2)C1", "note": "(centres undefined)", "Percent Effect": 96.9}, {"smiles": "CCn1nnc2c1C(COC)CN(C(=O)COc1ccccc1)C2", "note": "(centres undefined)", "Percent Effect": -1.685}, {"smiles": "CC(C)NC(=O)C1(CC2CC(c3ccc(F)cc3)=NO2)CCNCC1.O=C(O)CC(O)(CC(=O)O)C(=O)O", "note": "(centres undefined)", "Percent Effect": 90.44}, {"smiles": "CC(=O)N1CCCN(C(=O)Cc2ccc3c(c2)OCO3)CC1", "Percent Effect": 1.177}, {"smiles": "FC(F)(F)c1cc(C2CCN(c3cnccn3)CC2)n2ccnc2n1", "Percent Effect": 100.9}, {"smiles": "CS(=O)(=O)NCc1cc(-c2cc(F)cc(F)c2)nc(N2CC[C@H](O)C2)n1", "Percent Effect": 97.73}, {"smiles": "Cc1ccccc1CN1CCNC(=O)C1CC(=O)NCC1CCCCC1", "note": "(centres undefined)", "Percent Effect": 13.06}, {"smiles": "O=C1CO[C@H]2CN(S(=O)(=O)c3ccccc3)C[C@H]2N1Cc1ccccn1", "Percent Effect": 1.166}, {"smiles": "Cn1ncc2c(N3CC(N4CCCCC4)C3)nc(C3CCCC3)nc21", "Percent Effect": 6.638}, {"smiles": "Cc1n[nH]c(C2CN(Cc3csc(C4CCCCC4)n3)CCO2)n1", "note": "(centres undefined)", "Percent Effect": -9.689}, {"smiles": "CC(=O)N1CCCC1c1nc(N(C)C)ncc1-c1ccccc1", "note": "(centres undefined)", "Percent Effect": 120.4}, {"smiles": "Cc1cc(C(=O)N2CCc3nc(N4CCOCC4)nc(C)c3C2)c(C)o1.O=CO", "Percent Effect": 94.45}, {"smiles": "O=C(CCc1ccccc1)NCC1CCN(Cc2ccccc2)CC1", "Percent Effect": 111.4}, {"smiles": "Cc1c(C(=O)N2CCCOCC2)nnn1-c1cccc2cnccc12", "Percent Effect": 5.187}, {"smiles": "CCCc1nc(CNc2cccc(C(=O)N3CCCC(O)C3)c2)no1", "note": "(centres undefined)", "Percent Effect": 1.271}, {"smiles": "O=C(Nc1cc(C2CCOCC2)[nH]n1)c1cscn1", "Percent Effect": -9.479}, {"smiles": "Cc1cccc(C)c1OCC(=O)Nc1cccn(C)c1=O", "Percent Effect": -11.46}, {"smiles": "CC(C)c1nc(O)c2nnn(C[C@@H]3CCCN(Cc4ccsc4)C3)c2n1", "Percent Effect": 123.6}, {"smiles": "C=C(C)CN1C(=O)CC(Cc2ccc(F)cc2)C1=O", "note": "(centres undefined)", "Percent Effect": -35.72}, {"smiles": "COc1ccc(CN2CC[C@H]3[C@H](CO[C@H]3CNC(=O)N(C)C)C2)cc1.O=C(O)C(F)(F)F", "Percent Effect": 1.388}, {"smiles": "N#CCSCCCN1CCN(C(=O)C2CCCC2)CC1", "Percent Effect": -2.265}, {"smiles": "COc1c(C2CCCN2Cc2cc(C)no2)c(C)nn1C", "note": "(centres undefined)", "Percent Effect": -10.58}, {"smiles": "O=C(Nc1cccnc1)c1ccc(-n2cncn2)nn1", "Percent Effect": 4.763}, {"smiles": "O=C(C1CC1)N(CCc1ccccc1)C1CCOC1", "note": "(centres undefined)", "Percent Effect": -3.562}, {"smiles": "Cc1ccc(NC2CCCN(CCc3ccccc3)C2)nn1", "note": "(centres undefined)", "Percent Effect": 81.81}, {"smiles": "CCOCC(=O)Nc1cc(-n2nnnc2C2CC2)ccc1F", "Percent Effect": -4.453}, {"smiles": "Cc1ccc(CN2CCN(c3nc4c(s3)c(C)nn4C)C(C)C2=O)cc1", "note": "(centres undefined)", "Percent Effect": -1.858}, {"smiles": "COCCN(Cc1cccc(O)c1)Cc1ccccc1F", "Percent Effect": 0.04507}, {"smiles": "Cc1c(-c2cnn(C)c2)nc(N)c(C#N)c1-c1ccc(CO)o1", "Percent Effect": 0.3251}, {"smiles": "Cc1ccc(-c2nnc(CN3CC(n4cc(C)cn4)C3)o2)cc1", "Percent Effect": 13.03}, {"smiles": "O=C(CC1CCCC1)NCCn1nc2ccccn2c1=O", "Percent Effect": 2.754}, {"smiles": "COc1ccc(Cl)cc1C(=O)NCCNc1cnccn1", "Percent Effect": 117.3}, {"smiles": "CN1CCN(Cc2ccccc2CNC(=O)c2ccc(Cl)cc2F)CC1", "Percent Effect": -10.17}, {"smiles": "COCCCNC(=O)N1CCCC(c2nncn2C)C1", "note": "(centres undefined)", "Percent Effect": -7.003}, {"smiles": "COc1cc(C(C)=O)ccc1OCC(=O)N(C)Cc1cnn(C)c1", "Percent Effect": -3.043}, {"smiles": "O=C([C@H]1CN(Cc2nccs2)C[C@H]2OCC[C@@H]12)N1CCCC1", "Percent Effect": -16.26}, {"smiles": "O=C(COCC(F)(F)C(F)F)N1CCC(c2ncc[nH]2)CC1", "Percent Effect": -1.399}, {"smiles": "CCn1ccnc1CN1CCC(CNC(=O)c2ccc(C)nc2)C1", "note": "(centres undefined)", "Percent Effect": -5.867}, {"smiles": "O=C(CCCc1cn[nH]c1)N1C[C@@H](CN2CCCCCC2)[C@@H](CO)C1", "Percent Effect": 0.3132}, {"smiles": "COCc1c(Cl)cccc1NC(=O)NCc1cccc(N(C)C)n1", "Percent Effect": 23.29}, {"smiles": "CCNC(=O)[C@@H]1C[C@@H](NC(=O)c2ccc(C)cc2O)CN1CCCSC", "Percent Effect": 82.24}, {"smiles": "CN1N=C(C(=O)NCc2ccc3c(c2)CCCN3C)CCC1=O", "Percent Effect": 13.95}, {"smiles": "COc1nc2ccn(CCc3cc(O)nc(C)n3)c(=O)c2cc1C#N", "Percent Effect": -7.353}, {"smiles": "COCCN1C(=O)[C@]2(CC[C@@H]3CN(Cc4ccccc4F)C[C@@H]32)N=C1C.O=C(O)C(F)(F)F", "Percent Effect": 90.53}, {"smiles": "c1nc2c(c(N3CCOC(Cn4cncn4)C3)n1)CCC2", "note": "(centres undefined)", "Percent Effect": -6.426}, {"smiles": "CN1CC(=O)N(c2ccccc2)CC12CCN(CC1CC1)C2.O=C(O)C(F)(F)F.O=C(O)C(F)(F)F", "note": "(centres undefined)", "Percent Effect": -12.9}, {"smiles": "COc1ccc(-n2ccc(C(=O)N(CCN(C)C)C(C)C)n2)cc1", "Percent Effect": 158.8}, {"smiles": "CN(C)CC1(O)CCCN(C(=O)c2ccccc2-n2cccn2)C1", "note": "(centres undefined)", "Percent Effect": -10.31}, {"smiles": "Cc1ccc(NC2CCN(C(=O)CCc3c(C)noc3C)CC2)nn1", "Percent Effect": 116}, {"smiles": "Cn1cnc2ccc(NC(=O)CCCn3cccn3)cc2c1=O", "Percent Effect": 106.9}, {"smiles": "CSc1ccsc1C(=O)NC(C)c1ccc2c(c1)CCC(=O)N2", "note": "(centres undefined)", "Percent Effect": -17.83}, {"smiles": "CCn1nc(C)c(CCn2ccnc2-c2cc3n(n2)CCCNC3)c1C", "Percent Effect": -7.012}]}]}
